Data on 54 sequences can be found in publication PMC7819943, “Rice protein-binding microarrays: a tool to detect cis-acting elements near promoter regions in rice”.

Whole data set: some 68,000 sequences, median “fluorescence intensity (a.u.)” near 9,100, cut for the highest 2% near 16,000. The full list was thinned out, with the highest values kept by preference.

Sequence of OsWRKY34 (Q0JBA9 entry or part of it): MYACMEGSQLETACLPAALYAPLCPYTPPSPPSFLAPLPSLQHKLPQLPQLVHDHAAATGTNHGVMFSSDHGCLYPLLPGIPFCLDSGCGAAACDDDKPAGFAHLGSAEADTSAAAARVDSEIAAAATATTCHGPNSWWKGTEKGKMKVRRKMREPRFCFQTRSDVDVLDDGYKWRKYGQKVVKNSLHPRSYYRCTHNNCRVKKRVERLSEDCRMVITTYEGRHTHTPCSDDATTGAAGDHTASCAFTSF

The target of the test is OsWRKY34 (Oryza sativa, UniProt Q0JBA9 1-250). Briefly: protein-binding microarray (RPBM); PBS, 2% BSA, 51.3 ng/ul salmon testes DNA, 50 uM zinc acetate, 200 nM TF, 25 C, 1 h; high values mean tight binding. The settings on record: protein: recombinant; tags: N-terminal polyhistidine and DsRed monomer fusion (pET32a); label: CyDye5-dUTP incorporated in the synthesized complementary strand; 3' TTTTT single-stranded linker to array surface; dsDNA, one strand shown. Put shortly:
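Transcription factors were each fused at the N-terminus to a polyhistidine tag plus DsRed and expressed in E. coli BL21-CodonPlus before Ni–NTA purification. Binding to a double-stranded custom Agilent array was carried out with 200 nM protein at 25 °C for 1 h in PBS, 2% BSA, salmon testes DNA and 50 µM zinc acetate. The binding signal is per-feature fluorescence intensity, in arbitrary units, on an Axon 4000B scanner.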
Regarding “CAACCCACACACCACCACACAGATCACAACAGCAAGTTGTCGGAGTCACCTAGTGCAG”, the binding signal was 8160 fluorescence intensity (a.u.).
In the case of “GGAGGAGAGAGGGGTGGGGTTTGTGGTGTCGTCGTCCATGCGGAGTCACCTAGTGCAG”, the binding signal was 11700 fluorescence intensity (a.u.).
“GGCGGGGCAGACGGAGGCCGACGGCTGCAGCGGGCTGGGGCGGAGTCACCTAGTGCAG”: the binding signal is 9010 fluorescence intensity (a.u.).
Turning to “TGGATTTATTTATTCTTGTTCTTTTTCTCGAAAATTTCCACGGAGTCACCTAGTGCAG”, the binding signal is 8640 fluorescence intensity (a.u.).
Take “CTGATGTCTGAACGACTGTACCCGACGTTGTTGATTGCTTCGGAGTCACCTAGTGCAG”: the binding signal was 9820 fluorescence intensity (a.u.).
Consider “TTTCTCTTTGCACCCTAGCCTCATGTTCTTCTTCTTCCTCCGGAGTCACCTAGTGCAG”, for which the binding signal was 8680 fluorescence intensity (a.u.).
For “GGTTTTTATGGGGTTGCTCTTTGATTTTTTTTTTCTCCTGCGGAGTCACCTAGTGCAG”, the binding signal was 12200 fluorescence intensity (a.u.).
Turning to “ATGCGTGCGCTCAGCCCATTCTGCTTGTATTTTCAGTACACGGAGTCACCTAGTGCAG”, the binding signal was 11300 fluorescence intensity (a.u.).
For “ACTTTTCTACACACATAAACTTCTAACTTTTTCATCACATCGGAGTCACCTAGTGCAG”, the binding signal was 13400 fluorescence intensity (a.u.).
As for “CATCAGTTGGCGATTCCCGCTGTATCCTAGAATCTGCTGACGGAGTCACCTAGTGCAG”, the figure is 65000 fluorescence intensity (a.u.).
“CTTTGGCTTCTTGCCTACCGCGTTCTTGGTGATCGTTGGTCGGAGTCACCTAGTGCAG”: the binding signal is 8270 fluorescence intensity (a.u.).
For “CAAGTTATTGACTTTTGGTCATGATGTTACTATTCATCTTCGGAGTCACCTAGTGCAG”, the binding signal was 9120 fluorescence intensity (a.u.).
With “CTCTATTCGTTTTTCATATTATAAGTCGTTTGACGTTTTTCGGAGTCACCTAGTGCAG”, the binding signal is 9170 fluorescence intensity (a.u.).
On to “GCCATTCTATAGGAGGTGGTGGGGAGGGTTTCGTGCTCCTCGGAGTCACCTAGTGCAG”, for which the binding signal was 10800 fluorescence intensity (a.u.).
For “CACACACTCTCCGGTTTTTTTTTCCTTTTCATTTTTTTCTCGGAGTCACCTAGTGCAG”, the binding signal is 28000 fluorescence intensity (a.u.).
Consider “CGTTGGATAATCTCTAGTACATGTATATACATTTGGCTCTCGGAGTCACCTAGTGCAG”, for which the binding signal is 8220 fluorescence intensity (a.u.).
Turning to “CCCATCATGTGACTTCCATCCTTGTTCCTAGCTGCATGCACGGAGTCACCTAGTGCAG”, the binding signal was 9270 fluorescence intensity (a.u.).
For “GTTCCAGCTTCATGCATGCACACACACAGTAGCTCGTGCTCGGAGTCACCTAGTGCAG”, the binding signal is 29300 fluorescence intensity (a.u.).
As for “TATATATATATATATATATATATATATATATAAGGTTTGACGGAGTCACCTAGTGCAG”, the figure is 17300 fluorescence intensity (a.u.); as for “GGTTTGGGTTCCTCTCTCGTCTCGTCTGTTTTGTTTTCCCCGGAGTCACCTAGTGCAG”, 21900 fluorescence intensity (a.u.); as for “ACGTGTCACCTTCTTATTCGCTGGGTTTTTTCTGGTGGGTCGGAGTCACCTAGTGCAG”, 8770 fluorescence intensity (a.u.).
For “TCCTATGCCTGCAGCCTGTATCAAAAAATTTTCACAATGTCGGAGTCACCTAGTGCAG”, the binding signal is 8480 fluorescence intensity (a.u.).
As for “TGGCGTGGTCTCGTCTCTTCGTCTTCGGGTGTGCTCACCGCGGAGTCACCTAGTGCAG”, the binding signal is 9650 fluorescence intensity (a.u.).
For the sequence “AAATGTTTGACACCGTTGATTTTTTAGCGCATGTTTGACCCGGAGTCACCTAGTGCAG”, the binding signal is 8840 fluorescence intensity (a.u.).
For “TTAAACGGTCATTCTTGTGTTTTTCCTGTATTTTCTAATCCGGAGTCACCTAGTGCAG”, the binding signal is 9220 fluorescence intensity (a.u.).
On to “TTTAATGTATGACACCGTTGACTTTTTAACCAACGTTTGACGGAGTCACCTAGTGCAG”, for which the binding signal is 36300 fluorescence intensity (a.u.).
With “AACCTCTCATTTAATAAGATTCATCACAGTCTTTTTTTTTCGGAGTCACCTAGTGCAG”, the binding signal was 9990 fluorescence intensity (a.u.).
Take “AGCCACCTTGTCGTTTTCCGCTCCTCACCTGCTCAACTTCCGGAGTCACCTAGTGCAG”: the binding signal was 9800 fluorescence intensity (a.u.).
“CCTAGTCGGCTTCGCCTCCGCTTCCTCGTCTCGTCTCCCTCGGAGTCACCTAGTGCAG”: the binding signal is 8160 fluorescence intensity (a.u.).
Consider “TCTTAGACGGTCCTGACTCGAGGCCCATATATATGCTGGGCGGAGTCACCTAGTGCAG”, for which the binding signal was 19900 fluorescence intensity (a.u.).
In the case of “GAATTTTGCTTTGGTTCAACCTTTTTTCTCTTCTTTCTCTCGGAGTCACCTAGTGCAG”, the binding signal was 9740 fluorescence intensity (a.u.).
For “ATTCAAATTTGTCAAACATTGTTTTCTTCTCTTTCATATCCGGAGTCACCTAGTGCAG”, the binding signal was 8650 fluorescence intensity (a.u.).
For the sequence “GGTGCGTGGGTGGTGGTCTTTTTCTTTTTCCTAGTTACGACGGAGTCACCTAGTGCAG”, the binding signal was 29400 fluorescence intensity (a.u.).
Turning to “TTCTTTCCTTACGATTTTTGCTCCTGCTCTAGTTCTTGTTCGGAGTCACCTAGTGCAG”, the binding signal was 8140 fluorescence intensity (a.u.).
Consider “GGGGACGCAGGAGGAGGTGGGTGGGTCGAGCTCGCTTGCGCGGAGTCACCTAGTGCAG”, for which the binding signal was 15400 fluorescence intensity (a.u.).
Turning to “CAGCGACGGTGGGGAGGTGGGCGTGGGCGGTTGCCGGCGGCGGAGTCACCTAGTGCAG”, the binding signal is 11200 fluorescence intensity (a.u.).
For the sequence “CGTCTCCTCTCTCTCTCTCTCTCTCTCTCGCCTCCGCTTCCGGAGTCACCTAGTGCAG”, the binding signal was 8240 fluorescence intensity (a.u.).
With “AACAAACCAACCTAGGATACTACTGTCAATTTTCACAACCCGGAGTCACCTAGTGCAG”, the binding signal is 9280 fluorescence intensity (a.u.).
For “CCATCACTAGAGCCTTTTGCCTTTGCTTGCACAATTACATCGGAGTCACCTAGTGCAG”, the binding signal is 8850 fluorescence intensity (a.u.).
For “GGTTTGGGGTGGTTTATTGTACAATAAAGATAAAGTTACCCGGAGTCACCTAGTGCAG”, the binding signal is 19000 fluorescence intensity (a.u.).
Consider “TTCTCACATGTTTGACCATTCGTCTTATTAAAAATTTTATCGGAGTCACCTAGTGCAG”, for which the binding signal was 11100 fluorescence intensity (a.u.).
For “TTGGATTGGTTTCTTTCTGCTCTGTTGCAGCTCCGTTGTCCGGAGTCACCTAGTGCAG”, the binding signal was 9560 fluorescence intensity (a.u.).
As for “TGGGGTTGAGGGAGGGTGCCGCGGGTGGCTGGCGGAGGACCGGAGTCACCTAGTGCAG”, the figure is 10600 fluorescence intensity (a.u.).
As to “CTAGTTGCTCCTAACTTGGCCTACTGTCCTCCATCTCCAACGGAGTCACCTAGTGCAG”, the binding signal was 9280 fluorescence intensity (a.u.).
In the case of “ACTGTTTATAGGGTAGGGGTAAGGTTGTGTTCATATAGGTCGGAGTCACCTAGTGCAG”, the binding signal was 11700 fluorescence intensity (a.u.).
As for “GTGGGTTTCTAGCATCATAGGGGTATTGTAGTAACTTCCTCGGAGTCACCTAGTGCAG”, the binding signal is 17400 fluorescence intensity (a.u.).
With “GGGGTGGAATTGTGTTGGGTTTCTTTGGTTGAGGAGAGAGCGGAGTCACCTAGTGCAG”, the binding signal is 16000 fluorescence intensity (a.u.).
Regarding “CTCCCTTGCCGTCCCAGTTTCCCTGTATTCTGCATGCCGTCGGAGTCACCTAGTGCAG”, the binding signal is 9850 fluorescence intensity (a.u.).
For “TTTTTGGCTGGTCAAATTTGGCTAGTGTGGGGAGGGTTTTCGGAGTCACCTAGTGCAG”, the binding signal was 23600 fluorescence intensity (a.u.).
Turning to “ATATATGTTCTCTTAGTGTCTTTATTTTTAATATTTTTAACGGAGTCACCTAGTGCAG”, the binding signal is 8530 fluorescence intensity (a.u.).
As for “CCAAGCTTGTCGTGCCCGTATGTTCGCGTCCATCGTTGACCGGAGTCACCTAGTGCAG”, the figure is 19800 fluorescence intensity (a.u.).
With “CATCCAACCATCACACACAGTTAGCATATCAGTAGTCGTTCGGAGTCACCTAGTGCAG”, the binding signal is 8210 fluorescence intensity (a.u.).
With “CACTTCTATTGGTTCTTTGTCTGGGAGTAGCAGCATAAGTCGGAGTCACCTAGTGCAG”, the binding signal is 8540 fluorescence intensity (a.u.).
Turning to “CTATTGGCTCATACCTTTTTTCAGTGGCTGGGTGTAGGTTCGGAGTCACCTAGTGCAG”, the binding signal is 8840 fluorescence intensity (a.u.).
